Measurements: PubChem BioAssay (Tox21)
Results filed as inconclusive are left out. Active and inactive are the calls of the source. The call rests on the fitted dose curve; in most records, active means well fitted activation curve with a large enough effect in the signal ratio in the repeat runs (not every such curve was filed as active); inconclusive means weak or mixed curves, or effect the other way; inactive means no such curve, though single readings can be large or run the other way; the % refers to the signal ratio.

Biological target: Glucocorticoid receptor (Homo sapiens) (UniProt P04150)
Test: qHTS assay to identify small molecule agonists of the glucocorticoid receptor (GR) signaling pathway (AID 720691)
Conditions: GR-bla HeLa, beta-lactamase reporter ratio, 18 h; series mostly up to 62.4 µM; activation: at the top concentration
Excerpt: U.S. Tox21 Program National Center for Advancing Translational Sciences [NCATS] NIH Chemical Genomics Center [NCGC] U.S. Environmental Protection Agency [EPA] National Institutes of Environmental Health Sciences [NIEHS] National Toxicology Program [NTP] U.S. Food and Drug Administration [FDA] Tox21 Assay Overview: The Glucocorticoid receptor (GR) is one of the members of the nuclear receptor family of ligand-dependent transcription factors. GR plays a critical role in carbohydrate, protein and lipid metabolisms and programmed cell death. CellSensor GR-bla HeLa cell line (Invitrogen) contains a beta-lactamase reporter gene under the control of the glucocorticoid response element stably integrated into HeLa cells, a cervical cancer cell line that expresses glucocorticoid receptor. The activation of the reporter gene under culture conditions can be detected by fluorescence intensity. This cell line has been used to screen the Tox21 10K compound library and to identify the compounds that activate the GR signaling.
Tox21 Assay Protocol Summary: The GR-bla HeLa cells were dispensed at 1500 cells/6 ul/well in 1536-well black wall/clear bottom plates using a Multidrop Combi (ThermoFisher Scientific, Waltham, MA) dispenser. After the assay plates were incubated at a 37 C/5% CO2 incubator for 4 hours, 23 nL of compounds dissolved in DMSO, positive controls or DMSO only was transferred to the assay plate by a pintool station (Kalypsys, San Diego, CA). The plates were incubated at 37 C for 18 hours. After 1 uL of LiveBLAzerTM B/G FRET substrate was added using a Flying Reagent Dispenser (Aurora Discovery, San Diego, CA), the plates were incubated at room temperature for 2 hours, and fluorescence intensity was measured by an Envision plate reader (PerkinElmer, Shelton, CT).
On the % scale 0 is the no-effect control and ±100 the full control effect.

Chain of Glucocorticoid receptor (Homo sapiens) (P04150 whole entry, looked up): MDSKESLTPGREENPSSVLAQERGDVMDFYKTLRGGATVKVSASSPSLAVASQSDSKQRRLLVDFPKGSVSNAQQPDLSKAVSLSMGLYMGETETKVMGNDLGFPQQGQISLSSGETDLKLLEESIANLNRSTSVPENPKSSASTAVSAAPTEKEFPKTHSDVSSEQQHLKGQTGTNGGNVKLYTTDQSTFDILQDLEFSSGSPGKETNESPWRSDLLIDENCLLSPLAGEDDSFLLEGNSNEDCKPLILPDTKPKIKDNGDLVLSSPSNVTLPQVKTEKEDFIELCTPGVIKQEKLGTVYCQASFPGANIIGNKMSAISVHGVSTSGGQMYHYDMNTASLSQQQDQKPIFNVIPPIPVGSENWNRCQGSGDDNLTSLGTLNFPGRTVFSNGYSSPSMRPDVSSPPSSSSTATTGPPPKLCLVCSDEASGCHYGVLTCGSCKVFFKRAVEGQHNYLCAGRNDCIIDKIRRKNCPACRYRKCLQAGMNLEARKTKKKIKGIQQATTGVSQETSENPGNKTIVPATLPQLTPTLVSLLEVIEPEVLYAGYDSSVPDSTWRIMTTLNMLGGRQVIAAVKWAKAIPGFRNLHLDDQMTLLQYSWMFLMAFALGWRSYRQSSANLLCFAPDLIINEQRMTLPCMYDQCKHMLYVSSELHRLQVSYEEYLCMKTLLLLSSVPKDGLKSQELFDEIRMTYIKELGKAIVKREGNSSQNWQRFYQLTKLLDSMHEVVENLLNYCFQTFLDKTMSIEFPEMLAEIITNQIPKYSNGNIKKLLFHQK

| SMILES | activation | Potency |
| --- | --- | --- |
| CC(C)(C)c1ccc(CCC=O)cc1 | 2.37% (inactive) |  |
| CCCCCCOC(=O)c1ccccc1 | -3.56% (inactive) |  |
| Nc1ccc(C(=O)Oc2ccccc2)c(O)c1 | -5.16% (inactive) |  |
| O=C(O)COCC(=O)O | -1.41% [at 79.2 µM] (inactive) |  |
| CCOC(C)OCC |  | inactive |
| Clc1cccc(C(c2ccc3nc[nH]c3c2)n2ccnc2)c1 (stereo not given) | -1.57% (inactive) |  |
| CCCc1nc(C)c2c(=O)[nH]c(-c3cc(S(=O)(=O)N4CCN(CC)CC4)ccc3OCC)nn12 | -0.99% (inactive) |  |
| CS(C)=O | -2.64% (inactive) |  |
| O=C(O)c1ccc(O)c(O)c1 | 0.5% (inactive) |  |
| CCC1=C(C)CN(C(=O)NCCc2ccc(S(=O)(=O)NC(=O)NC3CCC(C)CC3)cc2)C1=O (stereo not given) | -0.44% (inactive) |  |
| O=c1c2ccccc2oc2ccccc12 | -3.86% (inactive) |  |
| Cc1c(Cl)cccc1[N+](=O)[O-] | 0.0278% (inactive) |  |
| Clc1cc(Cl)c2c(c1)N=C1CCCCCN1C2 | -2.41% (inactive) |  |
| COc1cc(CNC(=O)CCCC/C=C/C(C)C)ccc1O |  | inactive |
| C=C[Si]1(C)O[Si](C)(C=C)O[Si](C)(C=C)O[Si](C)(C=C)O1 (stereo not given) | -1.86% (inactive) |  |
| OCCc1ccncc1 | 0.114% (inactive) |  |
| C=CC(C)CCC=C(C)C (stereo not given) | 3.25% (inactive) |  |
| O=C(O)CNc1ccccc1 | -1.15% (inactive) |  |
| FC1(F)C(F)(F)C(F)(F)C2(F)C(F)(C1(F)F)C(F)(F)C(F)(F)C1(F)C(F)(F)C(F)(F)C(F)(F)C(F)(F)C12F (stereo not given) | 0.0395% (inactive) |  |
| O=C1c2ccccc2C(=O)C1c1ccc2cc(S(=O)(=O)O)cc(S(=O)(=O)O)c2n1 | -6.42% [at 79.2 µM] (inactive) |  |

| SMILES | activation | Potency |
| --- | --- | --- |
| CO[C@@H]1COCC[C@@H]1N[C@@H]1CC[C@@](C(=O)N2CCc3ncc(C(F)(F)F)cc3C2)(C(C)C)C1 | 0.298% (inactive) |  |
| Nc1cccc2c(=O)[nH][nH]c(=O)c12 | -0.272% [at 79.2 µM] (inactive) |  |
| Cc1ccc2c(Cl)cc(Cl)c(O)c2n1 | -6.61% (inactive) |  |
| CCCCCCCCNC | 1.3% (inactive) |  |
| CCCCCC1CCC(=O)O1 (stereo not given) | -0.0698% (inactive) |  |
| CC1=C(C)C(=O)C(C(CCCCCC(=O)O)c2ccccc2)=C(C)C1=O (stereo not given) | -1.72% (inactive) |  |
| C[C@H](CN1CCCC1)C(=O)c1ccc(C(F)(F)F)cc1 | -2.81% (inactive) |  |
| CCOc1ccc2c(c1)C(C)CC(C)(C)N2 (stereo not given) | 0.153% (inactive) |  |
| [O-][n+]1ccc(Cl)cc1 | 1.12% [at 79.2 µM] (inactive) |  |
| CC(C)C/C=C(\C=O)c1ccccc1 | -6.1% (inactive) |  |
| Cc1c(N=C=O)cccc1N=C=O | -0.223% [at 79.2 µM] (inactive) |  |
| CC(O)C(C)O (stereo not given) | -0.424% [at 79.2 µM] (inactive) |  |
| CCn1nc(Cc2ccccc2)cc1C1CCN(C[C@H]2C[C@H](N(C)[C@@H](C(=O)O)C(C)C)C[C@@H]2c2cccc(F)c2)CC1 | -5.64% (inactive) |  |
| O=c1[nH][nH]c2ccccc12 | -3.28% [at 79.2 µM] (inactive) |  |
| CO[C@@H]1[C@@H](O[C@@H]2O[C@H](C)[C@@H](O[C@H]3C[C@@](C)(O)[C@@H](O)[C@H](C)O3)[C@H](N(C)C)[C@H]2O)[C@@H](CC=O)C[C@@H](C)[C@@H](O[C@@H]2CC[C@H](N(C)C)[C@@H](C)O2)/C=C/C=C/C[C@@H](C)OC(=O)C[C@H]1OC(C)=O | -3.87% (inactive) |  |
| COC(=O)C(C)(C)C | -0.0518% [at 79.2 µM] (inactive) |  |
| O=C(O)c1cccnc1Nc1cccc(C(F)(F)F)c1 | -12.3% (inactive) |  |
| CC/C=C\CCO | 0.539% (inactive) |  |
| O=C1c2ccccc2C(=O)c2c1ccc(O)c2O | 0.254% (inactive) |  |
| CC1=C(C)C(=O)C(CCCCC#CCCCC#CCO)=C(C)C1=O | 1.71% (inactive) |  |
